Source: PubChem BioAssay AID1159580 (chemical genetic matrix, 2015)
Where “and” joins values, the source holds several entries; their conditions need not be identical. Equal values may be shown once. About 2,000 (36%) of roughly 5,500 compounds were called active. Inconclusive results (about 18%) are left out. No stated cut-off is given here; in the data, active means normalized growth mostly below about 0.91 (no sharp cut-off); inconclusive means no clear call, values can overlap the other calls; inactive means mostly above about 0.92. This is one part of the list.

Assay: chemical genetic growth profiling, strain panel (AID 1159580);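 further: tested at 20 µM; growth read once vehicle control cultures reached saturation at 30 °C; 1 = growth at the plate median or of vehicle wells; lower values mean less growth of the strain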
Conditions: S. cerevisiae deletion strains, growth OD

Measured: normalized growth

CC[N+]1(C)CCCC(OC(=O)C(O)(c2ccccc2)c2ccccc2)C1 (stereo not given)
inactive: locus YAL013W, strain DEP1, active compounds read low 1.01 | locus YAL021C, strain ccr4, active compounds read low 1.01 | locus YAL026C, strain drs2, active compounds read low 1.03 | locus YAL030W, strain snc1, active compounds read low 1.02 | locus YBL061C, strain skt5, active compounds read low 1.03 | locus YBR009C, strain hhf1, active compounds read low 1.02 | locus YBR021W, strain FUR4, active compounds read low 1.02 | locus YBR023C, strain chs3, active compounds read low 1.02 | locus YBR171W, strain sec66, active compounds read low 1.03 | locus YBR229C, strain ROT2, active compounds read low 1.01 | locus YBR231C, strain swc5, active compounds read low 1.03 | locus YBR279W, strain paf1, active compounds read low 1.02 | locus YCL011C, strain gbp2, active compounds read low 1.03 | locus YCL016C, strain dcc1, active compounds read low 1.01 | locus YCL029C, strain bik1, active compounds read low 1.02 | locus YCL061C, strain MRC1, active compounds read low 1.02 | locus YCL069W, strain vba3, active compounds read low 1.03 | locus YCR088W, strain abp1, active compounds read low 1.02 | locus YDL005C, strain med2, active compounds read low 1.03 | locus YDL035C, strain GPR1, active compounds read low 1.02 | locus YDL040C, strain nat1, active compounds read low 1.01 | locus YDL074C, strain BRE1, active compounds read low 1 | locus YDL101C, strain DUN1, active compounds read low 1.01 | locus YDL134C, strain PPH21, active compounds read low 1.02 | locus YDL185W, strain tfp1, active compounds read low 1.01 | locus YDL192W, strain arf1, active compounds read low 1.02 | locus YDR001C, strain nth1, active compounds read low 1.02 | locus YDR069C, strain doa4, active compounds read low 1.03 | locus YDR101C, strain arx1, active compounds read low 1.02 | locus YDR137W, strain rgp1, active compounds read low 1.07 | locus YDR159W, strain sac3, active compounds read low 1 | locus YDR162C, strain NBP2, active compounds read low 1.01 | locus YDR195W, strain ref2 1.01 | locus YDR297W, strain sur2, active compounds read low 1.02 | locus YDR318W, strain mcm21, active compounds read low 1 | locus YDR334W, strain swr1, active compounds read low 1.03 | locus YDR335W, strain msn5, active compounds read low 1.03 | locus YDR388W, active compounds read low 1.02 | locus YDR392W, strain spt3, active compounds read low 0.931 | locus YDR502C, strain sam2, active compounds read low 1.01 | locus YEL003W, strain gim4, active compounds read low 1.02 | locus YEL037C, strain rad23, active compounds read low 1.02 | locus YEL061C, strain CIN8 (second series), active compounds read low 1.02 | locus YEL061C, strain CIN8, active compounds read low 1.01 | locus YER015W, strain faa2, active compounds read low 1.02 | locus YER016W, strain bim1, active compounds read low 1.02 | locus YER110C, active compounds read low 1.02 | locus YER111C, strain swi4, active compounds read low 1.03 | locus YER155C, strain BEM2 (second series), active compounds read low 1.01 | locus YER155C, strain BEM2, active compounds read low 1 | locus YER167W, strain BCK2, active compounds read low 1.01 | locus YFR010W, strain ubp6, active compounds read low 1.03 | locus YGL078C, strain dbp3, active compounds read low 1.02 | locus YGL086W, strain mad1, active compounds read low 1 | locus YGL167C, strain pmr1, active compounds read low 1.03 | locus YGL173C, strain kem1, active compounds read low 1.04 | locus YGL227W, strain vid30, active compounds read low 1.03 | locus YGL240W, strain doc1, active compounds read low 1.03 | locus YGL248W, strain PDE1, active compounds read low 1 | locus YGL253W, strain hxk2, active compounds read low 1.03 | locus YGR078C, strain PAC10, active compounds read low 1 | locus YGR135W, strain pre9, active compounds read low 1.02 | locus YGR229C, strain SMI1, active compounds read low 1.01 | locus YGR252W, strain gcn5, active compounds read low 1 | locus YHR013C, strain ard1, active compounds read low 1.04 | locus YHR027C, strain rpn1, active compounds read low 1.02 | locus YHR030C, strain SLT2, active compounds read low 1.01 and 1.02 | locus YHR079C, strain IRE1 (second series), active compounds read low 1.01 | locus YHR079C, strain IRE1, active compounds read low 1.03 | locus YHR094C, strain hxt1, active compounds read low 1.01 | locus YHR129C, strain ARP1, active compounds read low 0.999 | locus YHR142W, strain chs7, active compounds read low 1.03 | locus YHR200W, strain rpn10, active compounds read low 1.01 | locus YIL066C, strain RNR3, active compounds read low 1.02 | locus YIL073C, strain SPO22, active compounds read low 1.07 | locus YIL125W, strain kgd1, active compounds read low 1 | locus YIR030C, strain dcg1, active compounds read low 1.01 | locus YJL092W, strain hpr5, active compounds read low 1.02 | locus YJL095W, strain BCK1 (second series), active compounds read low 1.01 | locus YJL095W, strain BCK1, active compounds read low 0.998 and 1.03 | locus YJL115W, strain asf1, active compounds read low 1.03 | locus YJL129C, strain trk1, active compounds read low 1.04 | locus YJL134W, strain LCB3, active compounds read low 1 | locus YJL154C, strain vps35, active compounds read low 1.02 | locus YJL164C, strain tpk1, active compounds read low 1.01 | locus YJL166W, strain qcr8, active compounds read low 1.03 | locus YJL168C, strain set2, active compounds read low 1.01 | locus YJL187C, strain SWE1 (second series), active compounds read low 1.01 | locus YJL187C, strain SWE1, active compounds read low 1.02 | locus YJR043C, strain POL32, active compounds read low 1.04
